# Measurements taken from PubChem BioAssay AID1481 (The Scripps Research Institute Molecular Screening Center, 2009).
# Where “and” joins values, the source holds several entries; their conditions need not be identical. Equal entries are not always repeated. Hit rate of the full screen: of about 220,000 compounds, about 920 (0.42%) were called active. Rule as the data show it: active = inhibition above about 15%; inactive = the rest. Many of the other results were omitted from the sample, so actives are more common in it than they were. The source holds several records for some structures; these can differ, active in one and inactive in another.
# Molecular target: Transitional endoplasmic reticulum ATPase (Homo sapiens) (UniProt P55072)
# Test: p97 ATP hydrolysis blockers – biochemical, primary screen (AID 1481);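 also: 0% = DMSO vehicle and 100% = wells lacking enzyme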
# Details: recombinant p97 ATPase, Kinase-Glo ATP luminescence, 3 h; at 8 µM; stronger effect = higher value
# Sequence of Transitional endoplasmic reticulum ATPase (Homo sapiens) (P55072 whole entry, looked up): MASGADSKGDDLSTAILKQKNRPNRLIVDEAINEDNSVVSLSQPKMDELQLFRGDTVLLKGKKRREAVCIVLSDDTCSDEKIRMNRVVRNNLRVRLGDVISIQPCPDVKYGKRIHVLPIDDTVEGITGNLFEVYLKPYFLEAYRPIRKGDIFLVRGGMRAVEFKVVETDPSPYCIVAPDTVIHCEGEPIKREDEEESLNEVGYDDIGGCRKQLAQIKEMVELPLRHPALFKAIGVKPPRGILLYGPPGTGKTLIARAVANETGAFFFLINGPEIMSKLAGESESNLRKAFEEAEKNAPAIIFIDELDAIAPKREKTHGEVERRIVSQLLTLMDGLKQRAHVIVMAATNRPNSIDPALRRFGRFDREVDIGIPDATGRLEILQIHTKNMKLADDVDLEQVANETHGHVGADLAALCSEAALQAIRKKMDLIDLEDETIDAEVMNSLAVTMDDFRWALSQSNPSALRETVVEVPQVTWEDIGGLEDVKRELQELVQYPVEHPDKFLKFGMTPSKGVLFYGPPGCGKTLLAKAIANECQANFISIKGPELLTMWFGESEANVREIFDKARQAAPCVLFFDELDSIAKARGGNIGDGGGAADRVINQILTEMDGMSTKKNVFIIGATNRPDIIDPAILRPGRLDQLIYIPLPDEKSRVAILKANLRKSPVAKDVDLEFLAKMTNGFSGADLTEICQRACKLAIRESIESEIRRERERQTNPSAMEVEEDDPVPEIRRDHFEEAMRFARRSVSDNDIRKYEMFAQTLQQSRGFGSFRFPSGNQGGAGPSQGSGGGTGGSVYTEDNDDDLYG
row,SMILES,inhibition
1,Cc1cccc2cc(CN(Cc3nnnn3Cc3ccccc3)C3CCCC3)c(=O)[nH]c12,1.15% (inactive)
2,CN(C)c1ccc(/C=C/C(=O)c2ccc(O)cc2)cc1[N+](=O)[O-],0.06% (inactive)
3,CCc1ccccc1NC(=O)CN(c1ccc(OC)cc1OC)S(=O)(=O)c1ccccc1[N+](=O)[O-],0.37% (inactive)
4,CC(=O)Nc1ccc(CC#N)cc1,3.27% (inactive)
5,S=c1[nH]nc(-c2ccc(Cl)cc2)n1CC1CCCO1 (configuration not stated),-0.03% (inactive)
6,CN1C(=O)C(CC(=O)Nc2ccccc2)S/C1=N/c1nccs1 (configuration not stated),6.76% (inactive)
7,C=CCn1c(N)c(S(=O)(=O)c2cccs2)c2nc3ccccc3nc21,6.58% (inactive)
8,Cc1cc(C)c2cc(CN(Cc3nnnn3Cc3ccc(F)cc3)C3CCCC3)c(=O)[nH]c2c1,28.6% (active)
9,Cc1ccccc1OCCC(=O)Nc1c(C)n(C)n(-c2ccccc2)c1=O,3.48% (inactive)
10,Cc1cc(C)cc(NC(=O)N(C)Cc2ccccc2)c1,-0.6% (inactive)
11,Cc1c(NC(=O)CN2C(=O)C(=O)N(Cc3ccccc3)C2=O)c(=O)n(-c2ccccc2)n1C,1.04% (inactive)
12,Oc1ccc(N=Cc2c(O)ccc3ccccc23)cc1,9.71% (inactive)
13,CC1CCCN(C(C(=O)Nc2ccc(C(C)C)cc2)c2ccc3c(c2)OCO3)C1 (configuration not stated),15.3% (active)
14,CC(NC(=S)Nc1ccc(S(N)(=O)=O)cc1)c1ccc2c(c1)OCO2 (configuration not stated),0.42% (inactive)
15,O=C(CSc1nc2ccc([N+](=O)[O-])cc2[nH]1)c1ccc(Cl)cc1,2.81% (inactive)
16,CCOc1cc(-c2cc(-c3ccc(OC)cc3)nc(N)c2C#N)ccc1O,2.46% (inactive)
17,CCN(c1ccccc1)S(=O)(=O)c1ccc(N)cc1,21.5% (active)
18,NC(=O)Cc1ccc2c(c1)[nH]c1ccccc12,2.82% (inactive)
19,COC(=O)Cn1nc(-c2ccccc2)c2cc(Cl)ccc21,-5.36% (inactive)
20,COc1ccc(C(C(=O)NC2CCCCC2)N(C(=O)Cc2c[nH]c3ccccc23)c2ccccc2)cc1OC (configuration not stated),14.6% (active)
21,Cc1ccccc1-n1c(C)cc(/C=C2\NC(=O)NC2=O)c1C,-1.59% (inactive)
22,O=C(CCc1ccccc1)Nc1nn[nH]n1,-3.71% (inactive)
23,COC(=O)CNc1nc(Cl)nc(N2CCC(C)CC2)n1,-3.6% (inactive)

row,SMILES,inhibition
1,COc1cc(OC)c(C(=O)Nc2ccccc2-c2ccccc2)cc1OC,0.92% (inactive)
2,CCOC(=O)C(C)n1cnc2sc(C)c(C)c2c1=O (configuration not stated),-1.18% (inactive)
3,CC(C)(C)c1cnnn1-c1ccc([N+](=O)[O-])cc1,4.98% (inactive)
4,COc1ccc2c(c1)CCc1cn3ncc(C#N)c3nc1-2,7.2% (inactive)
5,COc1ccc(C(=O)O/N=C(\N)Cc2ccc(Cl)cc2Cl)cc1OC,-0.33% (inactive)
6,Fc1ccc(CNCc2ccc(Br)cc2)cc1,9.11% (inactive)
7,COc1cc(/C=C2/C(=O)NN(c3ccc(F)cc3)C2=O)cc([N+](=O)[O-])c1O,6.04% (inactive)
8,O=C(COC(=O)c1c2c(nc3ccccc13)/C(=C\c1cccs1)CCC2)Nc1ccccc1Cl,-4.57% (inactive)
9,C#CCOCCOCCOCCNc1nc(N2CCN(C(=O)[C@H](Cc3ccc(O)cc3)n3cc(C(N)CC(C)C)nn3)CC2)nc(N2CCN(C(=O)[C@H](CCC(=O)O)n3cc(C(N)[C@H](C)CC)nn3)CC2)n1 (some centres not stated),-3.1% (inactive)
10,CCN1C(=O)/C(=C2/Sc3ccccc3N2CCCS(=O)(=O)O)SC1=S,16.4% (active) and -0.77% (inactive)
11,CC(=O)c1cc(C#N)c(N2CCCCC2)nc1C,-1.2% (inactive)
12,CCN(c1ccccc1)S(=O)(=O)c1ccc(NC(=O)C(C)(C)C)cc1,0.99% (inactive)
13,Cn1c(SCC(=O)C(C)(C)C)nnc1-c1ccccn1,-4.36% (inactive)
14,COc1ccc([N+](=O)[O-])cc1N(CC(O)CN(CC(C)C)CC(C)C)S(=O)(=O)c1ccc(C)cc1 (configuration not stated),-15% (inactive)
15,O=C(N/N=C/c1ccc([N+](=O)[O-])o1)c1cccc(S(=O)(=O)N2CCOCC2)c1,-1.08% (inactive)
16,CCOc1cc(/C=N/O)cc(Br)c1OC,7.25% (inactive)
17,COc1ccc(C(C(=O)NC2CCCCC2)N(C(=O)CCl)c2ccccc2Cl)cc1 (configuration not stated),-0.41% (inactive)
18,COc1ccc(N2CCC(CNC(=S)Nc3c(C)cccc3C)C2)cc1 (configuration not stated),1.49% (inactive)
19,Cc1ccc(C(C[N+](=O)[O-])c2c(C)cc3ccccn23)cc1 (configuration not stated),-4.06% (inactive)
20,COc1ccccc1N1CC(O)=C(c2nc3ccccc3s2)C1=N,6.21% (inactive)
21,O=C(N/N=C/c1sc(N2CCCCC2)nc1-c1cccs1)c1cccnc1,-2.01% (inactive)
22,CC(=O)c1cccc(-n2nnnc2SCC(=O)NNC(=O)C2CCCCC2)c1,-0.28% (inactive)
23,Cc1ccc(/C=N/NC(=O)COc2ccccc2-c2ccccc2)cc1,-5.12% (inactive)

row,SMILES,inhibition
1,N=C1C(c2nc3ccccc3s2)=C(O)CN1NC(=O)c1ccc([N+](=O)[O-])cc1,28.3% (active)
2,Cc1cccc(NC(=O)c2ccc([N+](=O)[O-])o2)c1,0.75% (inactive)
3,Oc1c(Cl)cc(Cl)c(Cl)c1Cc1c(O)c(Cl)cc(Cl)c1Cl,31.6% (active)
4,CCOC(=O)c1nnn(-c2nc(OC)nc(N(C)C)n2)c1-c1ccccc1,-0.37% (inactive)
5,Cc1cc(NC(=O)CCC(=O)N(c2ccccc2)C(C(=O)NC2CCCC2)c2ccncc2)no1 (configuration not stated),3.62% (inactive)
6,C=CCn1c(=S)[nH]c2scc(-c3ccco3)c2c1=O,15.2% (active)
7,COc1ccc(CC(=O)NCC(=O)N/N=C/c2cc(Br)ccc2OC)cc1,-3.65% (inactive)
8,COc1ccc(CCNS(=O)(=O)c2ccc(Cl)s2)cc1OC,-7.85% (inactive)
9,CC(=O)NC1C(OCc2ccccc2)OC(COC(C)=O)C(OC(C)=O)C1OC(C)=O (configuration not stated),1.05% (inactive)
10,CCOc1c(CNCc2ccc(C(=O)O)cc2)cccc1OC,3.61% (inactive)
11,Cc1ccc(NC(=O)NC2CCCCC2)cc1S(=O)(=O)N1CCOCC1,1.18% (inactive)
12,O=C(OCC1O[C@@H](OC(=O)c2cc(O)c(O)c(O)c2)[C@@H](OC(=O)c2cc(O)c(O)c(O)c2)[C@@H](OC(=O)c2cc(O)c(O)c(O)c2)[C@@H]1OC(=O)c1cc(O)c(O)c(O)c1)c1cc(O)c(O)c(O)c1 (some centres not stated),67% (active)
13,CCOC(=O)CCCN1CC(O)=C(c2nc3ccccc3s2)C1=N,-8.77% (inactive)
14,Cc1ccccc1Nc1c(-c2ccccc2)nc2ncccn12,4.55% (inactive)
15,COc1ccc(CS(=O)/C(Cl)=C(/Cl)C(=O)Nc2ccc(OC)nc2)cc1 (configuration not stated),22% (active)
16,O=C(C1=C(O)C(=O)N(CCOCCO)C1c1ccccn1)c1cccs1 (configuration not stated),2.8% (inactive)
17,Cc1ccc(Cn2c(SCC(=O)N/N=C/c3ccccc3OCC(=O)O)nc3ccccc32)cc1,-13.9% (inactive)
18,OCCNc1nc2ccccc2n1-c1ncnc2sc3c(c12)CCC3,-5.39% (inactive)
19,C/C(CC(=O)Nc1ccc(Cl)cc1)=N\NC(=O)C(=O)NCCO,2.21% (inactive)
20,CC(=O)Nc1nc2c(s1)C(=O)NCC(C)(C)C2,0.86% (inactive)
21,CCOc1ccc(C(c2c(C)[nH][nH]c2=O)c2c(C)[nH][nH]c2=O)cc1OCC,-3.3% (inactive)
